What was measured:
Assay in all cases: DAPPL (digital affinity profiling via proximity ligation, sequencing); 10 mM Tris-HCl pH 7.5, 50 mM NaCl, 1 mM DTT, 4% glycerol, room temperature, 30 min; GST-TFs on glutathione beads, 16-mer random dsDNA library, 0.1% formaldehyde crosslink after washing; high values mean tight binding
FEV = biological target: T1, FEV (Homo sapiens, UniProt Q99581 1-238); conditions: protein: recombinant; tags: N-terminal GST; dsDNA, one strand shown
T1 sequence: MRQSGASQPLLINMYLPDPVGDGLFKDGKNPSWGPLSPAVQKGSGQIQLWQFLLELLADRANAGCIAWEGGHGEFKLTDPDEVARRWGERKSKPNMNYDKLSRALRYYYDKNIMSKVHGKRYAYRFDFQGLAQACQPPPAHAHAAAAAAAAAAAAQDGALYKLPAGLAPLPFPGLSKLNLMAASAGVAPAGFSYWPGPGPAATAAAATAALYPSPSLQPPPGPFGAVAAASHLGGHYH
In short: (§1)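 The binding signal reported is, for every hexamer, its read frequency for a factor over its read frequency for the tag-only sample. Reads came from pools of yeast-expressed, GST-fused human transcription factors on glutathione beads, barcoded with DNA and mixed with that sample, which were incubated with 200 nmole of a random double-stranded 16-mer DNA library in Tris/NaCl/DTT/glycerol buffer at room temperature for 30 min. After washing, the pools were crosslinked with 0.1% formaldehyde, proximity-ligated with BsaI/T4 ligase for 1 h at 37 °C, PCR-amplified and sequenced on an Illumina NextSeq500.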

ETV5 = ETV5 (Homo sapiens, UniProt P41161 1-510); conditions: protein: recombinant; tags: N-terminal GST; dsDNA, one strand shown
ETV5, sequence (P41161 whole entry): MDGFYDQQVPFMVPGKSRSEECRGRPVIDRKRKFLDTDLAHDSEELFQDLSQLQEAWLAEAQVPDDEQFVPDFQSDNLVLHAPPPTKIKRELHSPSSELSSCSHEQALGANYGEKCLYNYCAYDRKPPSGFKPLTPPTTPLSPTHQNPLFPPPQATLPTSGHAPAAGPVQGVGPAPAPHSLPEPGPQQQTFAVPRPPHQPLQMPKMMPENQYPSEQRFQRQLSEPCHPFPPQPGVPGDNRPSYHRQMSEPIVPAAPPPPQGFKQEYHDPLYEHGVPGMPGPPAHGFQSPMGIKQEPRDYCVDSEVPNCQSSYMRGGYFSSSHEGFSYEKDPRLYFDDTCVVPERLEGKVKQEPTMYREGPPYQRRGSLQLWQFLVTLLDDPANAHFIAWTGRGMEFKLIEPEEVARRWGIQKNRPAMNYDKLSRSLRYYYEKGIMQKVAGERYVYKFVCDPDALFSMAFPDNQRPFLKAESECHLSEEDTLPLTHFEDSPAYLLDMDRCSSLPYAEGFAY
In short: as §1

HSF1 = HSF1 (Homo sapiens, UniProt Q00613 1-529); conditions: protein: recombinant; tags: N-terminal GST; chain copies: 3; dsDNA, one strand shown
HSF1, sequence (Q00613 whole entry): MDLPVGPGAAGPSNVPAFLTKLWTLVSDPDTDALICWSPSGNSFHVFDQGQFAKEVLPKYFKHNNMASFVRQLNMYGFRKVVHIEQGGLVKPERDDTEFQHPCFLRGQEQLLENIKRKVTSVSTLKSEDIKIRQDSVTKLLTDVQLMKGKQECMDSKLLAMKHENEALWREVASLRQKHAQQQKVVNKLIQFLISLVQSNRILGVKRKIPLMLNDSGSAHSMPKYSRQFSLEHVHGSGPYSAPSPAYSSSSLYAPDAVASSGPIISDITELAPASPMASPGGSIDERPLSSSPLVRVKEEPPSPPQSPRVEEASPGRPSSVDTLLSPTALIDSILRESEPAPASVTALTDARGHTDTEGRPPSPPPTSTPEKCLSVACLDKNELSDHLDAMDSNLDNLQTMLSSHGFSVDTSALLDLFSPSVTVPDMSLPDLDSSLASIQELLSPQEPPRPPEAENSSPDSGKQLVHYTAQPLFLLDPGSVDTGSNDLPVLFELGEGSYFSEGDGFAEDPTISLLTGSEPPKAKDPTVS
In short: as §1

SPIC = biological target: T2, SPIC (Homo sapiens, UniProt Q8N5J4 1-248); conditions: protein: recombinant; tags: N-terminal GST; dsDNA, one strand shown
T2 sequence: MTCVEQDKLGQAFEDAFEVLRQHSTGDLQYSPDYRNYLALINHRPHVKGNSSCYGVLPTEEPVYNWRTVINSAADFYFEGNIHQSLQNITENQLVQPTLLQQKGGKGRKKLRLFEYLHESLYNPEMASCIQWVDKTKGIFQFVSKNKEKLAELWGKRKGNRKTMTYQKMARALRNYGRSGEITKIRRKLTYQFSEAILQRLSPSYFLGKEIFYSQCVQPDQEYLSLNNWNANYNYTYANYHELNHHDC
In short: as §1

ELF4 = ELF4 (Homo sapiens, UniProt Q99607 1-663); conditions: protein: recombinant; tags: N-terminal GST; dsDNA, one strand shown
ELF4, sequence (Q99607 whole entry): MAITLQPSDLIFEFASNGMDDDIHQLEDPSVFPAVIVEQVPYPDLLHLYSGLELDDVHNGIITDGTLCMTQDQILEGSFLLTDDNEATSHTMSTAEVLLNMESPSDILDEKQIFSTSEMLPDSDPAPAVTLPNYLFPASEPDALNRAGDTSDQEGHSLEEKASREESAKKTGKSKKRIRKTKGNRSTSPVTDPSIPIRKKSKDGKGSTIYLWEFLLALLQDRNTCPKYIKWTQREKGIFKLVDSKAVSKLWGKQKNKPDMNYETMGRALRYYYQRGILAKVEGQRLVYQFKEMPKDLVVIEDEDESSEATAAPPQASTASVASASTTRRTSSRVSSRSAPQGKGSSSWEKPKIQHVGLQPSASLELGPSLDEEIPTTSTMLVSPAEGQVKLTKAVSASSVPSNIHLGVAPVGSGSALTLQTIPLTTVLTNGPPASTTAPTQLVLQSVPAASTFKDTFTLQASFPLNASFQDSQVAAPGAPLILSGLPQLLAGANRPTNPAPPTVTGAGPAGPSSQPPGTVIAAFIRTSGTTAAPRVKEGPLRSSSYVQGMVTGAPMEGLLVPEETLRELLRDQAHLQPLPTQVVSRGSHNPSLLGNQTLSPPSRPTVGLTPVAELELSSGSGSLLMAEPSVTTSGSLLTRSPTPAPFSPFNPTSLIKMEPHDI
In short: as §1

ELK4 = biological target: T3, ELK4 (Homo sapiens, UniProt P28324-2 1-405); conditions: protein: recombinant; tags: N-terminal GST; dsDNA, one strand shown
T3 sequence: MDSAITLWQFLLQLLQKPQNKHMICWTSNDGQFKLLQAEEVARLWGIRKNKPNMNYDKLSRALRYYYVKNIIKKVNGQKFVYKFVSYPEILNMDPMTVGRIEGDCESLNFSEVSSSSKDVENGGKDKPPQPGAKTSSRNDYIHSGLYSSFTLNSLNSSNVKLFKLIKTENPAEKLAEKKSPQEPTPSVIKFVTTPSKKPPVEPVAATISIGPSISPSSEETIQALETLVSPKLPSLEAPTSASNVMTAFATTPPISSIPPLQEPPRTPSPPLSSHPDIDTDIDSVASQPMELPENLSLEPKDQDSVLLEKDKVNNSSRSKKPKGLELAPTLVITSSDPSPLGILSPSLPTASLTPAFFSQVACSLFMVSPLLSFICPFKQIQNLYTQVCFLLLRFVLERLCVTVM
In short: as §1

ETV2 = biological target: T4, ETV2 (Homo sapiens, UniProt O00321 1-342); conditions: protein: recombinant; tags: N-terminal GST; dsDNA, one strand shown
T4 sequence: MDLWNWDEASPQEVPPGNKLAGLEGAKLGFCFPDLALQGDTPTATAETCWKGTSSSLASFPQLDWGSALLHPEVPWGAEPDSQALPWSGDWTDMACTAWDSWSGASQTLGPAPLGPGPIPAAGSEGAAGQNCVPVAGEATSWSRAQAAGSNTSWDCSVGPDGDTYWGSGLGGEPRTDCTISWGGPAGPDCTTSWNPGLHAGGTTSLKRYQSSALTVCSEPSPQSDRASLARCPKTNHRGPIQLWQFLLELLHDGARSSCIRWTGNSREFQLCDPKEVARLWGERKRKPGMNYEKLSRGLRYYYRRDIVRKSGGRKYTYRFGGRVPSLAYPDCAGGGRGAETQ
In short: as §1

CRX = CRX (Homo sapiens, UniProt O43186 1-299); conditions: protein: recombinant; tags: N-terminal GST; dsDNA, one strand shown
CRX, sequence (O43186 whole entry): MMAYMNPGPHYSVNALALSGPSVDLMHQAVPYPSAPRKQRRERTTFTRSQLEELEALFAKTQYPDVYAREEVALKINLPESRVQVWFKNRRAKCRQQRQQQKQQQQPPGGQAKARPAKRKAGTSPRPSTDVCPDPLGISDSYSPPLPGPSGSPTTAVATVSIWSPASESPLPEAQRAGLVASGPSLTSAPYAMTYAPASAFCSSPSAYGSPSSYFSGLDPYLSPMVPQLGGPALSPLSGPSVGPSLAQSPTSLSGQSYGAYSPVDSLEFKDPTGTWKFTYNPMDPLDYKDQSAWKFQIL
In short: as §1

ETV1 = ETV1 (Homo sapiens, UniProt P50549 1-477); conditions: protein: recombinant; tags: N-terminal GST; dsDNA, one strand shown
ETV1, sequence (P50549 whole entry): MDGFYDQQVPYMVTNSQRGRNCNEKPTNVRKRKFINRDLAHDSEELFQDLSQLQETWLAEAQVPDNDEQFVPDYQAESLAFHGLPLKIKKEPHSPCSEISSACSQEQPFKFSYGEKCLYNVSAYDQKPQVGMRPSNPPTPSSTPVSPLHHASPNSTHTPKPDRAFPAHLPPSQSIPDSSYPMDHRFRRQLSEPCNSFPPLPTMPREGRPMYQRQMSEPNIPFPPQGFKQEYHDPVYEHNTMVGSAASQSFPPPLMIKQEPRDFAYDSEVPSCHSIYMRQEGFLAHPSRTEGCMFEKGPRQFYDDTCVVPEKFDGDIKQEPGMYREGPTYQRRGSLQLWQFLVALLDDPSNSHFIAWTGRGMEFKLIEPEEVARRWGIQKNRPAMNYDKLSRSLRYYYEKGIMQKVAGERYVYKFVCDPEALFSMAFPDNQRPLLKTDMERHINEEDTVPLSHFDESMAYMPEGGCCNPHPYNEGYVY
In short: as §1

ERF = biological target: T5, ERF (Homo sapiens, UniProt P50548 1-548); conditions: protein: recombinant; tags: N-terminal GST; dsDNA, one strand shown
T5 sequence: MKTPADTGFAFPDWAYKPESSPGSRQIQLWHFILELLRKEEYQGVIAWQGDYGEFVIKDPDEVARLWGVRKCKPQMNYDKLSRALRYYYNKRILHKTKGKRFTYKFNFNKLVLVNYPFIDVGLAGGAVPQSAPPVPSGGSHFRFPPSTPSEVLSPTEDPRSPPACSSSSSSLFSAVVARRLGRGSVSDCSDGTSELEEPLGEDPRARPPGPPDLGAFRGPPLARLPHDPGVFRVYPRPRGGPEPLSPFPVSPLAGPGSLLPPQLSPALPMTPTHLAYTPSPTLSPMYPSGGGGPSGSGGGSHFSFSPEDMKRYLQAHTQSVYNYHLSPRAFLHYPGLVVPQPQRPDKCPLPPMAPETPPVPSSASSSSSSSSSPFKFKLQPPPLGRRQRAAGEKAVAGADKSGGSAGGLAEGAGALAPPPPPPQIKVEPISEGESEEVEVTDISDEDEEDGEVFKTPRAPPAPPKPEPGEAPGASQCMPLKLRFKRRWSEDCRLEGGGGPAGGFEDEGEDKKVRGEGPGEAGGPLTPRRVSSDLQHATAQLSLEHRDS
In short: as §1

ETV3L = biological target: T6, ETV3L (Homo sapiens, UniProt Q6ZN32 1-361); conditions: protein: recombinant; tags: N-terminal GST; dsDNA, one strand shown
T6 sequence: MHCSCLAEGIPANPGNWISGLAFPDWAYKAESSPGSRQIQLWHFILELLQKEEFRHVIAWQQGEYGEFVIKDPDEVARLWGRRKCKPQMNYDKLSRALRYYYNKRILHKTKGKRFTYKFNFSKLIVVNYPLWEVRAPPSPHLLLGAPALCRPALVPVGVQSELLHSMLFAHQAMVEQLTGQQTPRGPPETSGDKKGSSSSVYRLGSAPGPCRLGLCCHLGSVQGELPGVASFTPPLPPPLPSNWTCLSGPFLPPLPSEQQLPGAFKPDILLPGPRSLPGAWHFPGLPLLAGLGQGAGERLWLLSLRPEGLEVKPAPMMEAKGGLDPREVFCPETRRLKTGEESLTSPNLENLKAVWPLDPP
In short: as §1

ETS2 = biological target: T7, ETS2 (Homo sapiens, UniProt P15036 1-469); conditions: protein: recombinant; tags: N-terminal GST; dsDNA, one strand shown
T7 sequence: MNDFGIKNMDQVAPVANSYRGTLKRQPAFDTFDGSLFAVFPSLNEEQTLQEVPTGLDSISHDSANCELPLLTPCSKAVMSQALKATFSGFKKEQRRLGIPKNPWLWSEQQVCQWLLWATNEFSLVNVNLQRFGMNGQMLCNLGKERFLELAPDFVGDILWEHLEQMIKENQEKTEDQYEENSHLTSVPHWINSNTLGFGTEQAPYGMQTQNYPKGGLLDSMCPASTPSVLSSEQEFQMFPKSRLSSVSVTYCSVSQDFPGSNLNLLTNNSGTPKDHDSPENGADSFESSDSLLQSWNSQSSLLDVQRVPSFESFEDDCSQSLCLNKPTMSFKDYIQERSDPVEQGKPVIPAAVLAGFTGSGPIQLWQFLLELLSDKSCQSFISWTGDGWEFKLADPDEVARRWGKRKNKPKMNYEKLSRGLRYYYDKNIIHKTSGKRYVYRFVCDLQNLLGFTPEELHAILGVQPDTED
In short: as §1

SPDEF = biological target: T8, SPDEF (Homo sapiens, UniProt O95238 1-335); conditions: protein: recombinant; tags: N-terminal GST; dsDNA, one strand shown
T8 sequence: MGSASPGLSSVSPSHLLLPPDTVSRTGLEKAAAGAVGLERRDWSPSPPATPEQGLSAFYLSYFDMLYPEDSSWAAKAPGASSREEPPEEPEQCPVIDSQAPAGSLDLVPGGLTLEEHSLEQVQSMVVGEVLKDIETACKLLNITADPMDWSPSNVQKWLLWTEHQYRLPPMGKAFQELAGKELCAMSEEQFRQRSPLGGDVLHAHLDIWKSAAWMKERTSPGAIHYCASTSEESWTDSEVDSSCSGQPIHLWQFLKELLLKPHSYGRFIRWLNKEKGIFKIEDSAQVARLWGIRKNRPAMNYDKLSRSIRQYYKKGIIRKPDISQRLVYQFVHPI
In short: as §1

ETV7 = biological target: T9, ETV7 (Homo sapiens, UniProt Q9Y603 1-341); conditions: protein: recombinant; tags: N-terminal GST; dsDNA, one strand shown
T9 sequence: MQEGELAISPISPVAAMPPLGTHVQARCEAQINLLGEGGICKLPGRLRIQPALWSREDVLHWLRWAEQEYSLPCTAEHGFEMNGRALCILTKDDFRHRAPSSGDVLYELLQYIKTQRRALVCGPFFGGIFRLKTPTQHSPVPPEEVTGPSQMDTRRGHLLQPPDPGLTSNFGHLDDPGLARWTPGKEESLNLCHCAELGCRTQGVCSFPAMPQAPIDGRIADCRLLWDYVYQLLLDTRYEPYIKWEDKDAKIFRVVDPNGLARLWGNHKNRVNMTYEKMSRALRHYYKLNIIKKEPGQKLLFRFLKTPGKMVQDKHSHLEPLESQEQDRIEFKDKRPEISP
In short: as §1

ELF5 = biological target: T10, ELF5 (Homo sapiens, UniProt Q9UKW6-2 1-255); conditions: protein: recombinant; tags: N-terminal GST; dsDNA, one strand shown
T10 sequence: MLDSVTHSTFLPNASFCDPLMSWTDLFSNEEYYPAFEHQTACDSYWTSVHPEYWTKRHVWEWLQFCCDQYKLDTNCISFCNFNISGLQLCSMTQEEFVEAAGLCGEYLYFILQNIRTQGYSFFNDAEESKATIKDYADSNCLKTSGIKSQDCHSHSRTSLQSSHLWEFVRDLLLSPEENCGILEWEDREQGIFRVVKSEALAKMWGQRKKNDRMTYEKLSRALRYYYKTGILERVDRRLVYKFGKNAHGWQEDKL
In short: as §1

ETV3 = biological target: T11, ETV3 (Homo sapiens, UniProt P41162-2 1-143); conditions: protein: recombinant; tags: N-terminal GST; dsDNA, one strand shown
T11 sequence: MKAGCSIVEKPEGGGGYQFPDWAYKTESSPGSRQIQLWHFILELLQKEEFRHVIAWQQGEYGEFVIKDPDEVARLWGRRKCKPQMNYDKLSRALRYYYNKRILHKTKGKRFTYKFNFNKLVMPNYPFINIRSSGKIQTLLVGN
In short: as §1

ETV6 = ETV6 (Homo sapiens, UniProt P41212 1-452); conditions: protein: recombinant; tags: N-terminal GST; dsDNA, one strand shown
ETV6, sequence (P41212 whole entry): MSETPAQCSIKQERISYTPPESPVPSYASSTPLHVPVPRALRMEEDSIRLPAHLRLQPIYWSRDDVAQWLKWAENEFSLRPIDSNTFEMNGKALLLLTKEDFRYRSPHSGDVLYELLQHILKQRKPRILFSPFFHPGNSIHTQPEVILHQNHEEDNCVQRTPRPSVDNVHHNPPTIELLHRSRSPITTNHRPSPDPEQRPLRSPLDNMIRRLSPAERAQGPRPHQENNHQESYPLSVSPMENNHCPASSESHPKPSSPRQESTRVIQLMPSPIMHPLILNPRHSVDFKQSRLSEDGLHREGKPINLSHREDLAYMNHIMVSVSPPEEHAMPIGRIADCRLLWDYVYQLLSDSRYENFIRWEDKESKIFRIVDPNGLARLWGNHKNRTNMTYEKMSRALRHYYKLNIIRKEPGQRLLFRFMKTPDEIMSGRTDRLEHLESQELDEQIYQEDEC
In short: as §1

TTCGCG was tested, and the binding signal (FEV) was 1.09 fold enrichment (6-mer frequency, TF over GST control), the binding signal (ETV5) was 1.04 fold enrichment (6-mer frequency, TF over GST control) and the binding signal (HSF1) was 1.98 fold enrichment (6-mer frequency, TF over GST control). For the same sequence, the binding signal (SPIC) was 1.16 fold enrichment (6-mer frequency, TF over GST control), the binding signal (ELF4) was 1.06 fold enrichment (6-mer frequency, TF over GST control) and the binding signal (ELK4) was 1.26 fold enrichment (6-mer frequency, TF over GST control). The binding signal (ETV2) was 1.2 fold enrichment (6-mer frequency, TF over GST control), the binding signal (CRX) was 1.29 fold enrichment (6-mer frequency, TF over GST control) and the binding signal (ETV1) was 1.02 fold enrichment (6-mer frequency, TF over GST control). For the same sequence, the binding signal (ERF) was 1.23 fold enrichment (6-mer frequency, TF over GST control), the binding signal (ETV3L) was 1.15 fold enrichment (6-mer frequency, TF over GST control) and the binding signal (ETS2) was 1.1 fold enrichment (6-mer frequency, TF over GST control). For the same sequence, the binding signal (SPDEF) was 1.15 fold enrichment (6-mer frequency, TF over GST control), the binding signal (ETV7) was 1.08 fold enrichment (6-mer frequency, TF over GST control) and the binding signal (ELF5) was 1.07 fold enrichment (6-mer frequency, TF over GST control). The binding signal (ETV3) was 1.12 fold enrichment (6-mer frequency, TF over GST control) and the binding signal (ETV6) was 1.17 fold enrichment (6-mer frequency, TF over GST control).

Source: PMC7862700, “An all-to-all approach to the identification of sequence-specific readers for epigenetic DNA modifications on cytosine”
